Among all 2,300 compounds or so, about 350 (15%) were called active. No rule for the calls is given here. The list is a sample of the results. Measured potencies and affinities stand elsewhere.

The test can be described thus: HepG2 cell cytotoxicity, dose response, cytotoxicity control for non-replicating M. tuberculosis project (AID 489018).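 Also: HepG2 human liver cells.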 The note with it: series mostly up to 20 µM.
`Brc1c(-c2ccc3c(c2)OCO3)nc2ncccn12`: the result was inactive.

For `O=C(Nc1ccc(N2CCN(C(=O)c3ccco3)CC2)c(Cl)c1)c1cccs1`, the result was inactive.

Regarding `COC(=O)c1ccccc1Sc1ncnc2onc(C)c12`, the compound was classed as inactive.

For `Cc1c(Cl)cccc1-c1ccc(CNCc2ccccn2)o1`, the compound was called inactive.

Consider `N#Cc1nc(-c2ccc(OCc3ccccc3)cc2)oc1NCCCn1ccnc1`, for which the result was inactive.

As to `CCOC(=O)C(C)Oc1cc(Cl)c(C=O)cc1OC` (configuration not stated), the call was inactive.

Turning to `N/N=C(/Cc1nc2ccccc2[nH]1)c1ccc([N+](=O)[O-])cc1`, the outcome was inactive.

Regarding `O=C(Nc1cc(C(F)(F)F)ccc1-n1cncn1)c1ccc([N+](=O)[O-])o1`, the outcome was inactive.

With `COc1ccccc1-c1nnc(Sc2nc([N+](=O)[O-])nn2C)o1`, the result was inactive.

In the case of `Cc1cc(C)c(C(=O)COC(=O)c2ccc([N+](=O)[O-])o2)cc1C`, the compound was classed as inactive.

As to `COc1ccc2cc(C(=O)C3CCCN(Cc4cccc(C)n4)C3)ccc2c1` (configuration not stated), the call was inactive.

For `CCCCOc1ccc(NC(=O)CN2CCN(Cc3ccccc3)CC2)cc1`, the outcome was inactive.

With `CC(C)(C)c1ccccc1OCCOCCN1CCCCCC1`, the compound was classed as inactive.

For the compound `CS/C(Nc1cc(Cl)ccc1Cl)=C(/C#N)C(=O)c1ccco1`, the call was inactive.

For the compound `Cc1[nH]c2ccccc2c1C(=O)COC(=O)c1ccc([N+](=O)[O-])s1`, the compound was called inactive.

For the compound `c1ccc(-c2n[nH]c(-c3ccccn3)n2)nc1`, the result was inactive.

As to `c1ccc(Nc2nc(-c3ccccn3)cs2)cc1`, the compound was classed as inactive.

For the compound `COC(=O)C(C)Oc1ccc2cc(-c3ccccc3)c(=O)oc2c1` (configuration not stated), the result was inactive.

As to `O=C(CCS(=O)(=O)Cc1ccccc1)Nc1ncc([N+](=O)[O-])s1`, the result was inactive.

On to `O=S(=O)(c1ccc(OCC2CO2)cc1)c1ccc(OCC2CO2)cc1` (configuration not stated), for which the compound was classed as inactive.

On to `Cc1ccccc1C(=O)NN1CC(C(=O)OCc2ccc(Cl)c(Cl)c2)CC1=O` (configuration not stated), for which the result was inactive.

Take `CCC(C)c1ccc(OCCn2ccnc2)cc1` (configuration not stated): the compound was classed as inactive.

On to `Cc1ccc2nc(C)c3c(c2c1)COC3`, for which the compound was called inactive.

Take `Cc1[nH]n(-c2cccc(Cl)c2)c(=O)c1/C=N/n1c(C)nc2ccccc2c1=O`: the compound was classed as inactive.

For `CC(C)(C)NCC1(CO)SC(N)=NC1=O` (configuration not stated), the result was inactive.

Turning to `CCOC(=O)/C=C1\Nc2ccccc2OC1=O`, the result was inactive.

On to `COc1cc(NC(=O)C/C(C)=N/NC(=O)c2cccs2)c(OC)cc1Cl`, for which the compound was classed as inactive.

With `O=C(Nc1nnc(-c2ccco2)o1)c1cccc2ccccc12`, the compound was called inactive.

For `COC(=O)c1cc(-c2ccc(OC)cc2)on1`, the result was inactive.

As for `COc1ccc(/C=C/c2nc3ccccc3c(=O)o2)cc1`, the compound was classed as inactive.

With `CC(=O)c1ccc(OC(=O)c2ccc(-n3nc(C)cc3C)cc2)cc1`, the compound was classed as inactive.

As for `Cn1nnc(NC(=O)COc2ccc(C3CCCCC3)cc2)n1`, the compound was called inactive.

Turning to `O=Cc1ccnc(-c2ccc(OC(=O)c3ccco3)cc2)n1`, the compound was called inactive.

With `Cc1ccc(N/N=C2\CS(=O)(=O)N(C)c3ccsc32)cc1`, the result was inactive.

For `O=C(N/N=C/c1ccc[nH]1)c1cccnc1`, the result was inactive.

On to `O=C(N/N=C/c1ccc(Br)s1)c1cccnc1`, for which the call was inactive.

In the case of `COc1ccc(OCC(=O)NNC(=O)c2ccccn2)cc1`, the outcome was inactive.

With `O=C(N/N=C/c1ccccn1)c1cccc([N+](=O)[O-])c1`, the compound was called inactive.

For `COc1cc(OC)cc(C(=O)NNC(=O)c2ccccn2)c1`, the call was inactive.

`O=C(N/N=C/c1ccccn1)c1cc([N+](=O)[O-])cc([N+](=O)[O-])c1`: the outcome was inactive.

`COc1cccc(NC(=O)c2ccc(C(=O)c3ccccc3)o2)c1`: the result was inactive.

On to `COc1ccc(C(=O)N/N=C/c2cccc3cccnc23)cc1`, for which the compound was called inactive.

Regarding `Cc1ccc2[nH]c(C)c(CCNC(=O)c3cc4cc([N+](=O)[O-])ccc4oc3=O)c2c1`, the call was inactive.

Regarding `Cc1cccc(NCCC(=O)c2ccc([N+](=O)[O-])cc2)c1C`, the outcome was inactive.

`CC(C)c1ccc(C2=C(O)c3ccccc3C(=O)C2=O)cc1`: the call was inactive.

Take `O=C(CC1CCCC1)OCn1nnc2ccccc2c1=O`: the outcome was inactive.

Regarding `O=C(c1cc([N+](=O)[O-])cc([N+](=O)[O-])c1)N(Cc1nnc(-c2ccccc2Cl)o1)C1CC1`, the call was inactive.

Take `O=C1N/C(=N\c2ccccn2)SC1Cc1ccc(Cl)cc1` (configuration not stated): the result was inactive.

`COc1cc(/C=C/c2ccc3c([N+](=O)[O-])cccc3n2)ccc1OCC(=O)O`: the result was inactive.

Consider `CCCOc1ccc(-c2nc(C#N)c(NCCCn3ccnc3)o2)cc1`, for which the outcome was inactive.

With `O=C(CCSc1nnc(-c2ccccc2)o1)N1CCOCC1`, the compound was classed as inactive.

`Cc1onc(-c2ccccc2)c1C(=O)O/N=C(\N)c1ccc([N+](=O)[O-])o1`: the compound was called inactive.

Consider `O=C(COC(=O)c1ccc(Br)o1)NCCCc1ccccc1`, for which the compound was called inactive.

`Oc1ccccc1Nc1nc(NCC2CCCO2)c2ccccc2n1` (configuration not stated): the call was inactive.

For `O=C(c1ccc([N+](=O)[O-])s1)N1CCN(c2cccc(Cl)c2)CC1`, the outcome was inactive.

Consider `Cc1ccc(-c2nn(-c3ccccc3)cc2/C=N/NC(=O)c2ccncc2)o1`, for which the result was inactive.

`NC(N)=N/N=C/c1cn(-c2ccccc2)nc1-c1cccs1`: the result was inactive.

Take `O=c1oc(-c2cccs2)nc2c1cnn2-c1ccccc1`: the compound was classed as inactive.

Regarding `O=C(N/N=C/c1cccc2nccnc12)c1ccncc1`, the compound was called inactive.

Regarding `CC(C)(C)Sc1ccc2nc3c(n2c1)CCCC3`, the call was inactive.

`CCOC(=O)C(Nc1ccc2ccccc2c1)C(=O)OCC`: the compound was classed as inactive.

As to `CC1Cc2ccccc2N1C(=O)COC(=O)c1ccc(Cl)nc1` (configuration not stated), the compound was called inactive.

As for `O=C(CNC(=O)c1cccc(F)c1)N/N=C/c1ccc([N+](=O)[O-])s1`, the result was inactive.

Take `CC(C)(C)OC(=O)N/N=C\c1ccc([N+](=O)[O-])s1`: the compound was called inactive.

For `COC(=O)N/N=C/c1ccc([N+](=O)[O-])s1`, the outcome was inactive.

In the case of `CCOC(=O)N/N=C\c1ccc([N+](=O)[O-])s1`, the compound was classed as inactive.

`O=C(N/N=C/c1ccc([N+](=O)[O-])s1)c1ccncc1`: the compound was called inactive.

As to `Cc1ccc(C(=O)N/N=C/c2ccc([N+](=O)[O-])s2)cc1`, the result was inactive.

In the case of `O=C(N/N=C/c1ccc([N+](=O)[O-])s1)c1cccc(Br)c1`, the compound was classed as inactive.

Consider `O=C(N/N=C/c1ccc([N+](=O)[O-])s1)c1ccccc1`, for which the call was inactive.

With `Oc1oc(-c2ccco2)nc1C=Nc1cccc(Cl)c1`, the result was inactive.

For `CCCCOC(=O)C1CCCC(C(=O)OCCCC)N1` (configuration not stated), the call was inactive.

On to `COC(=O)COc1ccc(S(=O)(=O)N2CCCCCC2)cc1`, for which the result was inactive.

Consider `O=C(CNC(=O)c1ccco1)OCc1ccc(C(=O)Oc2ccccc2)cc1`, for which the result was inactive.

`Cn1c(-c2cccc([N+](=O)[O-])c2)cnc1NCc1cccc(F)c1`: the compound was classed as inactive.

`Cc1ccc(C)c(-c2csc(NC(=O)c3cnccn3)n2)c1`: the call was inactive.

For `O=C(Nc1nnc(-c2ccccn2)o1)c1cccc(Cl)c1`, the compound was classed as inactive.

In the case of `COCCOC(=O)c1c(C)oc2ccc(OC(=O)c3ccco3)cc12`, the call was inactive.

For the compound `O=C(Nc1nnc(-c2ccc(Br)cc2)o1)C1=COCCO1`, the outcome was inactive.

As for `O=C(c1ccc(-c2ccc([N+](=O)[O-])cc2)o1)N1CCCCCCC1`, the result was inactive.

Take `FC(F)(F)c1nnc2ccc(Cl)nn12`: the result was inactive.

Consider `COc1ccc(/C=N/Nc2cc(C)nc(-n3nc(C)cc3C)n2)cc1`, for which the call was inactive.

As for `COc1ccc(Nc2ccccc2N)cc1`, the outcome was inactive.

On to `Cc1cc(N/N=C/c2ccccc2O)c2ccccc2n1`, for which the compound was called inactive.

On to `COc1cc(/C=N/Nc2cccc3cccnc23)cc(OC)c1O`, for which the compound was classed as inactive.

Regarding `COc1ccc2nc(/N=C(\N)NC(=O)C(C)(C)C)nc(C)c2c1`, the compound was classed as inactive.

`Cc1nnc(N/N=C/c2ccc(Br)cc2)n1N`: the compound was called inactive.

With `O=C(c1ccccc1)c1nc[nH]c1C(=O)Nc1ccccc1`, the compound was classed as inactive.

Regarding `COC(=O)C(O)(c1ccc(NC(=S)NC(=O)c2ccccc2)cc1)C(F)(F)F` (configuration not stated), the compound was called inactive.

As for `O=C(N=Nc1c(O)[nH]c2ccc(Br)cc12)c1ccccc1-n1cccc1`, the compound was classed as inactive.

On to `O=C(Oc1ccccc1)c1ccc(NC(=O)c2ccco2)cc1`, for which the compound was classed as inactive.

As for `O=C1NC(=O)C(=Cc2ccc(Oc3ccc([N+](=O)[O-])cc3)cc2)C(=O)N1`, the call was inactive.

On to `c1ccc2sc(SCc3ccc(-c4nnco4)cc3)nc2c1`, for which the compound was called inactive.

In the case of `CCCCNC(=O)Nc1nnc(-c2ccc(Cl)cc2)o1`, the compound was classed as inactive.

Turning to `CC(NC(=O)c1cc([N+](=O)[O-])cc([N+](=O)[O-])c1)c1ccc(-n2ccnc2)cc1` (configuration not stated), the compound was called inactive.

As to `Cc1cccc(OCCN2CSC(=S)N(C)C2)c1`, the call was inactive.

As to `Clc1ccc(OCCCNCc2ccccc2)c2ccccc12`, the compound was classed as inactive.

In the case of `Clc1cccc(CNCCNCc2cccc(Cl)c2)c1`, the result was inactive.

`COC(=O)C1CC(=O)N(c2ccc(OCc3ccccc3Cl)cc2)C1` (configuration not stated): the compound was classed as inactive.

As to `Clc1ccc(Cl)c(OCCCCNCc2ccccc2)c1`, the compound was called inactive.

On to `COc1cc(CNCCc2ccccc2)cc(Br)c1OCC(=O)Nc1ccccc1C`, for which the outcome was inactive.

For `COc1cc(CNC2CCCC2)cc(Cl)c1OCc1ccc(F)cc1`, the result was inactive.

Consider `N#C/C(N=Nc1ccccc1O)=N\Nc1ccccc1O`, for which the compound was called inactive.

On to `O=C(OCC#CCSc1nc2ccccc2o1)c1ccco1`, for which the call was inactive.

As for `O=C(CCNc1ccc(Cl)cc1)c1cccs1`, the call was inactive.

Take `O=C(N/N=C/c1ccccn1)c1cccc(S(=O)(=O)Nc2ccccc2Cl)c1`: the call was inactive.

Take `CC(=O)Nc1nc2ccccc2n1CCOc1ccccc1Cl`: the outcome was inactive.

As to `COc1cccc2cc(-c3nc4ccccc4o3)c(=O)oc12`, the result was inactive.

For `NC(=O)c1ccc(N=Cc2ccc([N+](=O)[O-])s2)cc1`, the call was inactive.

With `CCC(C)(C)c1ccc(OCC(=O)Nc2ccncc2)cc1`, the compound was classed as inactive.

`Cc1nnc(N/N=C/c2ccc(-c3ccc(Br)cc3)o2)n1N`: the outcome was inactive.

Turning to `O=C(Nc1nnc(-c2ccc(Cl)cc2)o1)c1nc2ccccc2s1`, the compound was called inactive.

As to `Cc1ccc2nc(CCc3nc4ccc(C)cc4[nH]3)[nH]c2c1`, the outcome was inactive.

As to `O=C(CCNc1ccc(Cl)c(C(F)(F)F)c1)c1ccco1`, the compound was called inactive.

As for `CN(C)CCNc1c2c(c(C#N)c3nc4ccccc4n13)CCCC2`, the compound was classed as inactive.

As for `COc1cccc(-c2cc3nc4c(c(NCC(C)(C)CN(C)C)n3n2)CCCC4)c1`, the compound was called inactive.

As for `CSc1ccc(CNc2ncc(-c3cccc([N+](=O)[O-])c3)n2C)cc1`, the call was inactive.

For the origin of these results see PubChem BioAssay AID489018 (Southern Research Specialized Biocontainment Screening …, 2010).
